PubChem BioAssay (Tox21)
Results filed as inconclusive are left out. Activity calls are given as the source filed them. Calls follow the shape of the dose curve; as a rule, active = well fitted inhibition curve with a large enough effect in the signal ratio in the repeat runs (not every such curve was filed as active); inconclusive = weak or mixed curves; inactive = flat fitted curve, though single readings scatter; the % refers to the signal ratio.

Assay: qHTS assay to identify small molecule antagonists of the TGF-beta/Smad signaling pathway (AID 1346924)
Settings: SBE-bla HEK293T, TGF-beta/Smad reporter, beta-lactamase ratio
Excerpt: U.S. Tox21 Program National Center for Advancing Translational Sciences [NCATS] NIH Chemical Genomics Center [NCGC] U.S. Environmental Protection Agency [EPA] National Institutes of Environmental Health Sciences [NIEHS] National Toxicology Program [NTP] U.S. Food and Drug Administration [FDA] Tox21 Assay Overview: Transforming growth factor beta (TGF-beta) superfamily consists of a large number of structurally related dimeric proteins that act as hormones or local mediators in regulating a wide range of biological functions. This superfamily includes TGF-betas themselves, the bone morphogenetic proteins (BMPs) and the activins. These ligands induce oligomerization of serine/threonine receptor kinases and phosphorylate the cytoplasmic signaling molecules of Smad protein family. CellSensor SBE-bla HEK 293T cell line (Life Technologies, Carlsbad, CA), responsive to TGF-beta was used to screen Tox21 10K compound library for identification of agonists/antagonists of the Smad signaling pathway. […]
Tox21 Assay Protocol Summary: SBE-bla HEK 293T cells were dispensed at 4,000/well in 5 uL of assay medium into black wall/clear-bottom 1536-well plates using a Multidrop Combi (ThermoFisher Scientific, Waltham, MA) dispenser. […] Fluorescence intensity (405 nm excitation, 460 nm and 530 nm emissions) was measured using an Envision plate reader (PerkinElmer, Shelton, CT).
Potency is read from the fitted curve at half-maximal effect.

Row | SMILES | Potency
1 | CCCCCCCCCCCC[N+](C)(C)CCOc1ccccc1 | 50.9 µM (active)
